Data: paper PMC5540273 (PLoS ONE, 2017)

These molecules were tested on AAK1. Conditions: concentration: 1 μM, replicates: in singlicate; n = 1.
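Note: KINOMEscan kinase panel screen.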

SMILES	%Inh [%]
Cl.c1ccc(-c2ccc3c(Nc4ccc5[nH]ccc5c4)ccnc3c2)nc1 [GW440138]	10
Nc1n[nH]c2cnc(-c3ccccc3)cc12 [SB-642124]	37
CN(C)Cc1ccc(-c2ccc3c(Nc4ccc(Oc5ccccn5)cc4)ccnc3c2)o1 [GW567148]	0
CC(C)(C)c1ccc2nccc(Nc3cccc(O)c3)c2c1 [GW856795]	0
O=c1[nH]cc(-c2ccc(N3CCOCC3)cc2)c2sc(-c3cn[nH]c3)cc12 [GSK2276055]	23
O=C(Nc1n[nH]c2cc(-c3ccoc3)ccc12)C1CC1 [SB-738481]	45
CC(=O)N1CCN(c2ccc(Nc3nccc(-c4sc(C(C)C)nc4-c4cccc(NS(=O)(=O)c5cccc(Cl)c5)c4)n3)cn2)CC1 [GSK1660437]	0
COc1cc2c(cc1OCCN1CCNCC1)ncc1c3ccc(C#N)cc3[nH]c21	96.2
Oc1cc(Nc2ccnc3cc(I)ccc23)ccc1F [GW552771]	10
COc1cccc(C2=C(Nc3ccc(Cl)c(C(=O)O)c3)C(=O)NC2=O)c1 [SB-390769]	9
O=C(Nc1cccc(-c2nn3ccccc3c2-c2ccnc(Nc3cccc(F)c3)n2)c1)c1c(F)ccc(F)c1Cl [GSK357952]	0
O=C(Nc1cccc(Oc2ccc3nc(NC(=O)C4CC4)cn3n2)c1)c1ccccc1C(F)(F)F	45
CSc1cccc2c(-c3ccncn3)c(-c3ccc(F)cc3)nn12 [GW514786]	0
Cn1cc(-c2[nH]c3cc(NC(=O)[C@H](N)C4CCCCC4)cc4c3c2C=NNC4=O)cn1	99.5
COc1ccc(CNC(=O)NC2CCN(c3ccnc(Nc4ccc(F)cc4)n3)CC2)cc1 [GSK1379788]	13
COc1cccc(NC(=O)NC2CCN(c3ccnc(Nc4cc(OC)c(OC)c(OC)c4)n3)C2)c1 (stereo not drawn) [GSK1379763]	74
O=C(Nc1n[nH]c2nc(-c3ccc(O)cc3)ccc12)C1CC1 [SB-710363]	38
CN1CCN(CCCNc2nccc(-c3c(-c4ccc(F)cc4)nn4cc(C(F)(F)F)ccc34)n2)CC1 [GW621581]	1

SMILES	%Inh [%]
c1ccc(-c2n[nH]cc2Nc2ccnc3ccccc23)nc1 [GW694077]	82
CCc1ccc(-c2ccc3c(c2)-c2c(cnn2C)S(=O)(=O)N3C)cc1	0
NCCCC(NC(=O)c1cc(Br)c(-c2ccnc3[nH]ccc23)s1)c1ccccc1.O=C(O)C(F)(F)F.O=C(O)C(F)(F)F (stereo not drawn) [GSK1287544]	55
Nc1ncc(-c2cccnc2)c2scc(-c3ccc4c(c3)CCN4C(=O)Cc3ccccc3)c12 [GSK683281]	24
Cl.c1ccc(-c2ccc3c(Nc4ccc5[nH]ncc5c4)ccnc3c2)nc1 [GW440137]	18
Cc1ccc(C)c(NC(=O)NC2CCN(c3ccnc(Nc4ccc(F)cc4)n3)C2)c1 (stereo not drawn) [GSK1379720]	6
COc1cc(Nc2nccc(-c3c(-c4cccc(NC(=O)c5c(F)cccc5F)c4)nn4ccccc34)n2)cc(OC)c1OC [GSK323521]	44
Fc1ccc(-c2ncn(C3CCNCC3)c2-c2ccnc(Oc3ccc(-c4ccccc4)cc3)n2)cc1 [SB-245391]	14
COc1cc(Nc2ncc3c(C)nc(-c4cc5ccccc5[nH]4)n3n2)cc(OC)c1OC [GW869516]	0
Clc1ccc(-c2nn3ncccc3c2-c2ccnc(Nc3ccc4c(c3)OCCO4)n2)cc1 [GW829116]	0
c1ccc(-c2cnc3nccnn23)cc1 [AH20685]	0
O=C(Nc1ccccc1F)NC1CCN(c2ccnc(Nc3ccc(F)cc3)n2)CC1 [GSK1379800]	17
Cc1occc1-c1ncc(OC[C@@H](N)Cc2c[nH]c3ccccc23)cc1-c1ccc2[nH]nc(C)c2c1.O=C(O)C(F)(F)F [GSK682037]	61
C[C@@H]1CC[C@@H](C(=O)Nc2ccccc2)CN1c1cc(-c2ccc3c(N)n[nH]c3c2)nc(N)n1 [GSK2286062]	18
COc1cc(Nc2nccc(-c3c(-c4cccc(NC(=O)c5c(F)cccc5F)c4)nn4ncccc34)n2)cc(OC)c1OC [GSK327238]	13
C[C@@H](Oc1cc(-n2cnc3cc(-c4ccnc(NCCS(C)(=O)=O)c4)ccc32)sc1C(N)=O)c1ccccc1Cl [GSK907232]	73
CN1CCN(Cc2cccc(-c3ccc4c(Nc5ccc(Oc6ccccc6)cc5)ccnc4c3)c2)CC1 [GW578342]	10
Cc1ccc(S(=O)(=O)Nc2ccc(Nc3nccc(Nc4cccc5[nH]ncc45)n3)cc2)cc1 [GSK581271]	27
